# PubChem BioAssay (NCI)
# About 79,000 compounds went through this panel and 15% of them were active in at least one assay; those are over-represented in the sample as a whole. Unmarked numbers belong to inactive results. The source made the active and inactive calls. Rule as the data show it: active = growth inhibition above about 70%; inactive = the rest.
# Test: NCI Yeast Anticancer Drug Screen. Data for the cln2 rad14 strain (AID 165);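 also: 0% = growth equal to vehicle treated cultures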
# Conditions: S. cerevisiae cln2 rad14 strain, at 50.0 µM (retest, dose inferred, filed as 5.0), active compounds read high
# How it was run: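 Strain: cln2 rad14 yeast, altered in cell cycle control and DNA damage repair. Read-out: growth inhibition vs vehicle.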
row,Compound,growth inhibition
1,O=C(Nc1ccccc1-c1nn(C(=S)Nc2ccccc2)c(=S)n(C(=S)Nc2ccccc2)c1=O)C(F)(F)F,38%
2,Cc1ccc(N=C(N)NN=C(c2ccc(Cl)cc2)c2ccc(Cl)cc2)cc1,22%
3,Cc1cccc(C)c1N1C(=O)C(=O)C(c2nc3ccccc3s2)/C(=N/NC(=O)c2ccccc2O)C1=O (stereo not drawn),21%
4,CN(C)CC1CC/C(=C\c2ccc(O)cc2)C1=O (stereo not drawn),53%
5,CCCCCC=C(c1cc(Br)cc(C(=O)O)c1O)c1cc(Br)cc(C(=O)O)c1O,94% (active)
6,CCS(CC)(CC)CC1CCCC2=CCC(P(=O)(c3ccccc3)c3ccccc3)CC21 (stereo not drawn),5%
7,Cc1c[n+](=O)c2ccccc2n1[O-],1%
8,O=C1CC(=S)NC(=S)N1,-6%
9,CC1=NN(C(=O)c2ccc(Cl)cc2)C(=O)C1N=Nc1ccc(S(=O)(=O)Nc2ncccn2)cc1 (stereo not drawn),2%
10,COC(=O)c1cc(=O)n(-c2ccccc2OC)c(SC)n1,67%
11,CCCCN(CCCC)Cc1ccc(NC(C(=O)c2ccccc2)c2ccccc2)cc1 (stereo not drawn),34%
12,Cn1cc(/C=C/[N+](=O)[O-])c2ccc(OCc3ccccc3)cc21,54%
13,O=C(c1ccc([N+](=O)[O-])cc1)N1CCCSC1=S,27%
14,CCCCCCCCC(=O)NCCN(CCN)C(=O)CCCCCCCC,98% (active)
15,Cc1nc2sc3c(c2c2nnnn12)CCCC3,23%
16,CCC(CC)(C(=O)Nc1ccc2c(c1)c(=O)c1ccccc1n2C)C(=O)Nc1ccc2c(c1)c(=O)c1ccccc1n2C,75% (active)
17,Cc1ccccc1N1CCN(c2c3c(nc4ccccc24)CCCCC3)CC1,95% (active)
18,O=C(Nc1ccccc1)c1cc(Cl)ccc1O,33%
19,CCCCCCCCCCCCCCCCCCOP(=O)([O-])OC1CC[N+](C)(C)CC1,99% (active)
20,CN(C)c1ccc(C(O)(Cc2cccc(C#N)c2)c2ccc(N(C)C)cc2)cc1,-16%
21,CC(=O)N1CCC(Cc2ccccc2)CC1,70% (active)
22,O=[N+]([O-])c1ccc(-n2ncc3cccnc32)c([N+](=O)[O-])c1,98% (active)
23,CC(C)OC(=O)c1ccc(NCC2=CC(=O)C=CC2=O)cc1Cl,100% (active)
